Screening results (PubChem)
A selection: hits, their analogues and other compounds. The true share with any hit is near 2.8%.
HIF-2a inh: inhibitors of HIF-2a; inhibition, % at 18.8 µM; 786-0 RCC cells HIF-2a reporter, luciferase luminescence, overnight; 360,000 tested, 0.72% active;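 active = inhibition of the luminescence signal of 40% or more relative to plate controls, in a single-dose primary screen at 18.75 µM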
Peg3 prom inh: inhibitors of Peg3 promoter; HeLa PEG-Prom luciferase reporter, luminescence, overnight; inhibition, % at 20 µM; 360,000 tested, 1.7% active; AID 588405;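 active = inhibition of at least 50% at 20 µM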
PAX8 reporter: inhibitors of PAX8 transcriptional activity in RMG-I cells; AID 652154; RMG-I TPO-luciferase reporter, SteadyGlo, 24 h; inhibition, % at 12.6 µM; 360,000 tested, 1.2% active;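 active = mean replicate inhibition at least 60% with every replicate also reaching 60%; inconclusive = only one of the two criteria is met; inactive = mean below 60% and not all replicates reaching 60%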;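 note: luciferase light reporting Pax8 driven TPO promoter activity; plate controls were median of neutral control wells for no effect and mitoxantrone controls for full effect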
Shn3 3UTR inh: reduces Shn3 3'UTR luciferase signal in osteoblasts; Clone20 osteoblast Shn3 3'UTR firefly luciferase, 24 h; inhibition, % at 12.5 µM; 360,000 tested, 0.52% active;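 active = mean inhibition of at least 75% with every replicate also reaching 75%; inconclusive = mean inhibition at least 75% but some replicate below; inactive = mean inhibition below 75%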;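 note: 0% = median of neutral control wells and 100% = pilot-screen positive control compound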
LMP1 NFkB inh: Epstein-Barr LMP1 NF-kappaB reporter inhibition; LMP1-induced NF-kappaB luciferase reporter cells, luminescence; 350,000 tested, 0.69% active; inhibition, % at 12.5 µM; AID 504558; in the data active = inhibition above about 41%; inconclusive = no clear call, values can overlap the other calls;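 note: 0% = neutral control wells and 100% = reference inhibitor control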
TRPM1 prom inh: inhibitors of MITF-driven TRPM1 promoter in melanoma cells. SK-MEL-5 TRPM1 promoter luciferase, 24 h. inhibition, % at 12.5 µM. 330,000 tested, 0.83% active;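 active = mean inhibition across replicates of 60% or more, whatever share of single replicates reaches that level; inconclusive = some that reach 60%, reason not given; inactive = mean inhibition across replicates below 60%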
* marks the source's active call; other numbers are inactive results; i = inactive; u = inconclusive; x = no result given.

SMILES	HIF-2a inh	Peg3 prom inh	PAX8 reporter	Shn3 3UTR inh	LMP1 NFkB inh	TRPM1 prom inh
C[C@@H]1CCCCO[C@@H](CN(C)C(=O)c2ccccc2)[C@H](C)CN([C@@H](C)CO)C(=O)c2cc(N(C)C)ccc2O1	x	x	6	x	x	x
C[C@@H]1CN([C@@H](C)CO)S(=O)(=O)c2ccc(C#Cc3ccccc3F)cc2O[C@@H]1CN(C)C(=O)c1ccc2c(c1)OCO2	x	x	78*	x	x	x
Cc1ccc(S(=O)(=O)Nc2ccc3c(c2)C(=O)N([C@@H](C)CO)C[C@H](C)[C@@H](CN(C)Cc2ccc(Cl)c(Cl)c2)OCCCC[C@@H](C)O3)cc1	x	x	103*	x	x	x
Cc1ccc(-c2nnc(NCc3nc4ccccc4[nH]3)c3ccccc23)cc1S(=O)(=O)N1CCOCC1	-9	65*	x	0	2	30
CCN(Cc1ccccc1)C(=O)c1nn(-c2ccc(OC)cc2)c(=O)c2c1c1ccccc1n2C	20	68*	25	24	12	2
O=C(C[C@H]1C=C[C@@H](NC(=O)C2CCOCC2)[C@H](CO)O1)NCC1CC1	x	x	-5	x	x	x
Cc1ccc(C(=O)O/N=C(\N)c2ccccn2)c(Cl)c1	73*	103*	105*	69	83*	x
CNC(=O)C[C@@H]1CC[C@@H]2[C@H](COC[C@H](O)CN2S(=O)(=O)c2cccc(Cl)c2)O1	x	x	-9	x	x	x
O=C(Cc1ccccc1)N1C[C@H]2[C@@H](c3ccccc31)[C@@H](CO)N2C(=O)c1ccc(F)cc1	x	x	11	x	x	x
Cc1ccc(S(=O)(=O)Nc2ccc3c(c2)C(=O)N([C@@H](C)CO)C[C@@H](C)[C@H](CN(C)C(=O)Cc2ccccc2)OCCCC[C@H](C)O3)cc1	x	x	-15	x	x	x
COc1ccc(CN2CCOCC2)cc1OC	3	13	x	10	2	-13
Cc1ccc(S(=O)(=O)N(C)C[C@H]2Oc3ccc(NC(=O)c4ccncc4)cc3C(=O)N([C@@H](C)CO)C[C@H]2C)cc1	x	x	-16	x	x	x
N/C(=N\OC(=O)c1cccc2ccccc12)c1ccccn1	-208	83*	-16	-56	-17	-26
C[N+]1=C(/C=C/Nc2ccccc2Cl)C(C)(C)c2ccccc21	2	8	x	77	4	4
CCNC(=O)C[C@@H]1CC[C@H]2[C@@H](COC[C@H](O)CN2C(=O)Nc2c(C)noc2C)O1	x	x	-26	x	x	x
Cc1ccc(NC(=O)C2CCN(c3ncnc4sc(C)c(C)c34)CC2)cc1S(=O)(=O)N(C)C	16	27	33	34	-5	13
Cc1nc2ncccn2c1-c1csc(Nc2ccccc2)n1	-155	-38	-5	-2	40*	8
COc1ccccc1C#Cc1ccc([C@H]2[C@@H](CO)N3CCCCN(S(C)(=O)=O)C[C@@H]23)cc1	x	x	8	x	x	x
N#C[C@H]1[C@@H](c2ccc(C#Cc3ccccc3F)cc2)[C@H](CO)N1C(=O)c1cccnc1	x	x	9	x	x	x
O=C1c2cccc3c([N+](=O)[O-])ccc(c23)C(=O)N1c1nccs1	40	94*	x	54	49*	u
C[C@@H]1CN([C@H](C)CO)S(=O)(=O)c2ccc(C#Cc3ccccc3)cc2O[C@@H]1CN(C)C(=O)c1ccccn1	x	x	0	x	x	x
COc1ccc(-n2sc3c(c2=S)-c2cc(OC)ccc2NC3(C)C)cc1	41*	8	x	-13	-1	4
CCOC(=O)c1c(NC(=O)C(NCCN(C)C)c2ccccc2)sc2c1CCCC2 (centres undefined)	5	106*	38	-8	-9	76*
COc1ccccc1NC(=O)N(C)C[C@@H]1OCc2ccccc2-c2ccccc2C(=O)N([C@@H](C)CO)C[C@H]1C	x	x	-18	x	x	x
COC(=O)C1=C(C)N(Cc2ccccc2)C(=NCC(C)C)N[C@H]1c1cccc(F)c1	2	83*	-17	-10	5	-4
SMILES	HIF-2a inh	Peg3 prom inh	PAX8 reporter	Shn3 3UTR inh	LMP1 NFkB inh	TRPM1 prom inh
CC(=O)N1C[C@@H]2[C@H](c3ccccc31)[C@@H](CO)N2C(=O)Nc1ccc(F)cc1	x	x	-10	x	x	x
COc1cc(OC)c2c(-c3cccc(-c4sccc4C(C)=O)c3)cc(=O)oc2c1	-4	-17	84*	13	-2	51
COc1ccc(C(CCN2CCCC(C)C2)c2c(OC)cc(OC)c3c(-c4ccccc4)cc(=O)oc23)cc1 (centres undefined)	10	65*	44	13	0	42
O=C(Nc1ccccn1)NC1CCCCC1	-34	-9	x	-12	84*	-8
Cc1ccc(S(=O)(=O)N(C)C[C@@H]2Oc3cc(C4=CCCC4)ccc3S(=O)(=O)N([C@@H](C)CO)C[C@H]2C)cc1	x	x	71*	x	x	x
CN(C)CCNc1ncnc2c1sc1nc(-c3ccccc3)c3c(c12)CCCC3	-6	111*	64*	-26	-9	9
CCC(=O)N1CC(=O)N2[C@H](CO)[C@@H](c3ccc(C#CCC(C)C)cc3)[C@@H]2C1	x	x	-1	x	x	x
CCNC(=O)Nc1ccc2c(c1)C(=O)N(C)[C@@H]1CC[C@@H](CC(=O)N[C@@H](C)c3ccccc3)O[C@H]1CO2	x	x	-15	x	x	x
O=C1C(=C2CCCCC2)SC(=S)N1Cc1ccco1	12	31	x	-8	44*	11
COc1ccc(C2NC(=S)NC3=C2CCCC3=C2SCCS2)cc1 (centres undefined)	i	-130	102*	-267	-23	84*
CC(C)CCNc1nc(-c2ccco2)c2c(c1C#N)CCCC2	33	15	x	2	-7	8
CN1CCC2(CC1)Nc1nc(SCc3ccc(Cl)cc3)nn1C1=C2CN(C)CC1	26	52*	x	-3	-27	55
C[C@@H]1CCCCO[C@@H](CN(C)S(=O)(=O)c2ccc(Cl)cc2)[C@@H](C)CN([C@H](C)CO)C(=O)c2cc(NS(=O)(=O)c3cn(C)cn3)ccc2O1	x	x	-2	x	x	x
COc1cccc(S(=O)(=O)N(C)C[C@H]2Oc3cc(C4=CCCCC4)ccc3S(=O)(=O)N([C@@H](C)CO)C[C@@H]2C)c1	x	x	52	x	x	x
O=C(CN1CCOCC1)N[C@@H]1CC[C@H](CCNC(=O)C2CCCCC2)O[C@H]1CO	x	x	0	x	x	x
COc1cc(OC)nc(C(NC(=O)C2CCN(Cc3ccc(N(C)C)cc3)CC2)c2ccc(F)cc2)n1 (centres undefined)	-4	6	-12	-22	x	x
O=C(c1ccccc1)N1CCN(c2ncnc3sc4c(c23)CCC4)CC1	22	5	28	85*	12	6
CCCC#Cc1ccc([C@@H]2[C@@H](CO)N3C(=O)CN(C(=O)NC4CCCC4)C[C@H]23)cc1	x	x	7	x	x	x
O=C(NC[C@@H]1CC[C@@H]2[C@@H](CN2Cc2cccc(Cl)c2)O1)C1CCC1	x	x	-26	x	x	x
O=C(COc1ccc([N+](=O)[O-])cc1)NCc1cccnc1	3	13	-1	-8	-9	-8
C[C@H]1CCCCO[C@H](CN(C)Cc2ccc(C(F)(F)F)cc2)[C@@H](C)CN([C@@H](C)CO)C(=O)c2cc(NC(=O)Nc3ccc4c(c3)OCO4)ccc2O1	x	x	46	x	x	x
CNC(=O)C1=C[C@H](c2ccc(C(=O)OC)cc2)C[C@H](OCCCCO)O1	x	x	-17	x	x	x
